# From PubChem BioAssay (EPA / NIEHS)
# “And” between values parts separate entries of the source, which are not always exact repeats. Equal values may be shown once. Some structures have more than one record in an assay (separate samples or runs), and their calls can disagree. The source made the active and inactive calls. The calls were made as follows: active = hit-call score of the fitted dose curve at least 0.9, where 1 is the maximum; inactive = score below 0.9.
# Assay: ATG_MRE_CIS: Attagene CIS-FACTORIAL HepG2 Assay for human Metal Responsive Element (MRE) (AID 2282954)
# Settings: HepG2 MRE cis-reporter transcription, Attagene multiplex; actives raise or lower the signal
# Method: ATG_CIS is a cell-based, multiplexed-readout assay that uses HepG2, a human liver cell line, with measurements taken at 24 hours after chemical dosing in a 24-well plate.ATG_MRE_CIS is one of 52 assay component(s) measured or calculated from the ATG_CIS assay. It is designed to make measurements of mRNA induction, a form of inducible reporter, as detected with fluorescence intensity signals by Reverse transcription polymerase chain reaction (RT-PCR) and Capillary electrophoresis technology.Data from the assay component ATG_MRE_CIS was analyzed into 1 assay endpoint. This assay endpoint, ATG_MRE_CIS, was analyzed with bidirectional fitting relative to DMSO as the negative control and baseline of activity. Using a type of inducible reporter, measures of mRNA for gain or loss-of-signal activity can be used to understand the reporter gene at the transcription factor-level as they relate to the gene MTF1. Furthermore, this assay endpoint can be referred to as a primary readout, because this assay has produced multiple assay endpoints where this one serves a reporter gene function. To generalize the intended target to other relatable targets, this assay endpoint is annotated to the dna binding intended target family, where the subfamily is zinc finger.
# Human liver HepG2 cells are transiently transfected with multiple reporter transcription units (MRTUs) in 6-well plates using FuGene 6 reagent (Roche; 3 ml FuGene/1 mg DNA). The MRTU constructs are regulated by a cis-regulating element (promoter). […] A major difference between the CIS and TRANS system is that in CIS activities of endogenous TFs are measured, whereas the TRANS assay evaluates changes in activities of exogenous, chimeric NR-Gal4 proteins. […] At the end of 24 hour incubation, total RNA was isolated using TriZol reagent (Invitrogen). The isolated RNA is then reverse-transcribed using oligo(dT) primer and Mo-MLV reverse transcriptase (Invitrogen) with DNAse I (Ambion) treatment for 30 min. The one-tenth of the produced cDNA was amplified by PCR using Taq DNA polymerase (Invitrogen) and two reporter sequence-specific primers. The PCR products were fluorescently labeled by primer extension with 6-arboxyfluorescein (6-FAM) 5'-labeled reporter sequence-specific primer (2 min at 95 C, 20 s at 68 C and 10 min at 72 C) and these products were digested with 5U of HpaI (New England Biolabs) for 2h at 37 C. The fragments were purified using Qiaquick PCR columns (Qiagen), analyzed on an ABI 3130xL genetic analyzer (Applied Biosystems) with peak positions identified by using a set of X-rhodamine (ROX)-labeled MapMarker1000 molecular weight standards (BioVentures). The raw capillary electrophoresis data was processed using Attagraph software (Attagene).
SMILES,outcome,AC50
CCCCCCCCCl,inactive,–
CC(Br)C(=O)O (stereo not given),inactive,–
COC[C@H](C)N(C(=O)CCl)c1c(C)csc1C,inactive,–
C=CC#N,inactive,–
N#CN=C(N)N,inactive,–
Cc1ccccc1N,inactive,–
Clc1ccc(COC(Cn2ccnc2)c2ccc(Cl)cc2Cl)cc1 (stereo not given),inactive,–
NC(=O)O,inactive,–
C[C@H]1CCCC(=O)CCC/C=C/c2cc(O)cc(O)c2C(=O)O1,–,33.1 µM (active)
O=C(Cl)c1ccc(Cl)cc1,inactive,–
O=C(Nc1ccc2[nH]ccc2c1)c1cc2cc(F)ccc2n1Cc1cccc(F)c1,–,11 µM (active)
c1ccc(N=NNc2ccccc2)cc1,–,100 µM (active)
CC(C)(c1ccc(OCC2CO2)cc1)c1ccc(OCC2CO2)cc1 (stereo not given),–,31.8 µM (active)
COc1cc(OC)nc(NC(=O)NS(=O)(=O)c2ncccc2C(=O)N(C)C)n1,inactive,–
O=[N+]([O-])c1ccc2c3c(cccc13)CC2,inactive,–
Cc1cc(=O)[nH]o1,inactive,–
O=P(O)(O)CN(CP(=O)(O)O)CP(=O)(O)O,inactive,–
O=C(O)C(Cl)(Cl)Cl,inactive,–
Nc1cccc(Cl)c1,inactive,–
C=CC(=O)N(C)C,inactive,–

SMILES,outcome,AC50
NNC(=S)NN,inactive,–
CCCCP(CCCC)CCCC,inactive,–
Cc1cc(Cl)ccc1O[C@H](C)C(=O)O,inactive,–
CCc1ccccc1C,inactive,–
COP(=S)(OC)Oc1ccc(S(=O)(=O)N(C)C)cc1,–,69 µM (active)
CNC(=O)O/N=C/C(C)(C)S(C)=O (stereo not given),inactive,–
CC(C)(OO)c1ccccc1,inactive,–
COP(=S)(OC)Oc1cc(Cl)c(Cl)cc1Cl,inactive,–
ClC(Cl)=C(Cl)C(Cl)=C(Cl)Cl,–,152 µM (active)
COc1cc(-c2ccc(N)c(OC)c2)ccc1N,–,49.7 µM (active) and 57.9 µM (active)
CC(=[OH+])/C=C(/C)[O-].CC(=[OH+])/C=C(/C)[O-].CC(=[OH+])/C=C(/C)[O-].[Al],inactive,–
Cc1ccccc1C(=O)Nc1cccc(OC(C)C)c1,inactive,–
BrCCBr,inactive,–
CCOP(=O)(CN(CCO)CCO)OCC,inactive,–
CC1(C)CCC(Cc2ccc(Cl)cc2)C1(O)Cn1cncn1 (stereo not given),inactive,–
Clc1nc(Cl)nc(Cl)n1,inactive,–
NC(=S)Nc1ccccc1,inactive,–
O=C1C(Cl)=C(Cl)C(=O)c2ccccc21,inactive,–
Oc1cccc2cccnc12,inactive,148 µM (active)
